Our source for the Potency values is PubChem BioAssay AID1963322 (National Center for Advancing Translational Sciences (NCATS), 2024).

Records with an inconclusive call do not appear. Where a call stands in place of a potency, no number is given. Active and inactive are the calls of the source. Calls follow the shape of the full dose curve.

The experiment deals with cAMP-dependent protein kinase catalytic subunit alpha (Homo sapiens) (UniProt P17612). Kind of experiment: Protein Kinase A (PKA-HiBiT) SDR gain of signal screen. Particulars: PKA-HiBiT structural dynamics response (SDR), luminescence gain of signal; series mostly up to 32.9 µM. The gist of the method: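 Gain of luminescent signal after Nano-Glo HiBiT detection (10 min, RT) was the read-out. Beforehand, compounds were incubated 30 min at room temperature in the dark with 10 nM final PKA-N-HiBiT, with H-89 as positive control.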
(The HiBiT peptide binds its large partner to form an active luciferase.)
With `CO[C@@H](C(=O)N1Cc2[nH]nc(NC(=O)c3ccc(N4CCN(C)CC4)cc3)c2C1)c1ccccc1`, the Potency entry was “inactive”. In the case of `CCN1CCN(Cc2ccc(NC(=O)c3ccc(C)c(NC(=O)c4cncc(-c5cccs5)c4)c3)cc2C(F)(F)F)CC1`, the Potency entry was “inactive”.

As for `O=C(Nc1cc(C(F)(F)F)ccc1N1CCCCC1)c1ccncc1`, the Potency result was “inactive”.

For the compound `Cc1[nH]c2ccccc2c1C1=C(NCCc2ccc(F)cc2)C(=O)N(C)C1=O`, the Potency entry is “inactive”. For the compound `Cc1cccc(/C=N/Nc2cc(N3CCOCC3)nc(OCCc3ccccn3)n2)c1`, the Potency result was “inactive”. As for `COc1cc(N2CCN(C)CC2)ccc1Nc1nc(N)c(C(=O)c2c(Cl)cccc2Cl)s1`, the Potency result was “inactive”. For the compound `N#Cc1ccc2ncnc(NCCc3ccccc3)c2c1`, the Potency entry was “inactive”. For `CN1CCN(C2CCC(n3cc(-c4ccc(Oc5ccccc5)cc4)c4c(N)ncnc43)CC2)CC1` (stereo unspecified), the Potency entry was “inactive”. Regarding `NC1CCC(Nc2nc(Nc3ccc(C(=O)N4CCCCC4)cc3)c3ncn(-c4cccc(F)c4)c3n2)CC1` (stereo unspecified), the Potency was 11.5 µM (active). As for `Cc1[nH]nc2ncc(C(=O)N3CCC[C@H]3c3ccc(Cl)cc3)cc12`, the Potency was 12.4 µM (active). With `O=C1C(c2c(O)[nH]c3ccccc23)=Nc2ccccc21`, the Potency entry was “inactive”.

Turning to `Oc1ccc(-c2ccc(-c3cc(Nc4cccc(CNC5CC5)c4)n[nH]3)cc2)c(O)c1`, the Potency was 10.7 µM (active). The entry for `Nc1ncc(-c2cnn(CCO)c2)c2scc(-c3ccc(NC(=O)Nc4cccc(F)c4)cc3)c12` is “inactive”; for `Cn1sc(=O)n(Cc2ccccc2)c1=O` it is “inactive”; for `Cc1ccccc1-n1c([C@H](C)Nc2nc(N)nc3nc[nH]c23)nc2cccc(C)c2c1=O` it is “inactive”. For the compound `CNC(=O)c1ccccc1Sc1ccc2c(/C=C/c3ccccn3)n[nH]c2c1`, the Potency result was “inactive”. For the compound `CCCCNc1ncc2c(-c3ccc(S(=O)(=O)N4CCOCC4)cc3)nn(C3CCC(O)CC3)c2n1` (stereo unspecified), the Potency entry is “inactive”. On to `CC(C)(NS(=O)(=O)c1ccc2c(Cl)cnc(N=C(N)N)c2c1)C(=O)O`, for which the Potency entry was “inactive”.

As to `O=S(=O)(/N=C/c1c(O)ccc2ccccc12)c1cccs1`, the Potency entry was “inactive”.

For `CCN1C(=O)CNc2ncc(-c3ccc(-c4ncn[nH]4)nc3C)nc21`, the Potency entry was “inactive”. For `O=C(Nc1ccc(OC(F)(F)F)cc1)c1sccc1NCc1ccnc2ccccc12`, the Potency entry was “inactive”. Regarding `Cc1cn(-c2cc(F)cc(NC(=O)c3ccc(C)c(Nc4nccc(-c5cccnc5)n4)c3)c2)cn1`, the Potency entry was “inactive”. With `Cc1c(Cl)cccc1S(=O)(=O)Nc1nc(NCCc2ccccc2)nc2c1CN(Cc1ccccc1)CC2`, the Potency entry was “inactive”.

For `Cn1cc(-c2[nH]c3cc(NC(=O)[C@H](N)C4CCCCC4)cc4c3c2C=NNC4=O)cn1`, the Potency was 0.6 µM (active). With `NC(=O)c1cccc(-c2cc(Nc3ccc(OC(F)(F)F)cc3)ncn2)c1` the entry was “inactive”. As for `CN1CCN(CCOc2cc(OC3CCOCC3)c3c(Nc4c(Cl)ccc5c4OCO5)ncnc3c2)CC1`, the Potency result is “inactive”.

For the compound `CCCCCCCCCCCCc1ccc(S(=O)(=O)Nc2nncs2)cc1`, the Potency result was “inactive”. Regarding `COc1ccc2c(Oc3ccc(NC(=O)c4c(C)n(CC(C)(C)O)n(-c5ccccc5)c4=O)nc3)ccnc2c1`, the Potency result was “inactive”.

Regarding `CNS(=O)(=O)c1ccc2c(c1)/C(=C/c1[nH]c3c(c1CCCN1CCN(C)CC1)CCCC3)C(=O)N2`, the Potency entry was “inactive”. As for `CN1CCN(CCCNc2ncc(Cl)c(-c3cc4c(C(=O)NC5CC5)cccc4s3)n2)CC1`, the Potency result was “inactive”. Take `COc1ccccc1-c1c[nH]c2ncc(-c3cncc(C(=O)N(C)C)c3)cc12`: the Potency result was “inactive”. On to `C=CC(=O)N1CCC[C@@H](n2nc(-c3cccc(C(=O)Nc4ccc(C(C)C)c(C)c4)c3)c3c(N)ncnc32)C1`, for which the Potency entry was “inactive”. For `O=c1c(O)c(-c2ccc(O)c(O)c2)oc2cc(O)cc(O)c12`, the Potency result is “inactive”.

For `CCNC(=O)Nc1ccc(-c2nc3c(c(N4CCOC[C@@H]4C)n2)CCN(c2ncccn2)C3)cc1`, the Potency result is “inactive”.

For `CCOc1ccn(-c2ccc(F)cc2)c(=O)c1C(=O)Nc1ccc(Oc2ccnc(N)c2Cl)c(F)c1`, the Potency is 0.813 µM (active).

Turning to `COc1cc2c(Oc3ccc4[nH]c(C)cc4c3F)ncnc2cc1OCCCN1CCCC1`, the Potency entry was “inactive”.
